The entries come from a sample that favours the strongest signals as a whole.
Columns and labels:
Test in all cases: glycan array binding signal (z-score within array); higher = stronger binding
Settings in all cases: glycan notation: IUPAC condensed, linker removed
[1] = biological target: GalNAc(b1-4)GlcNAc
In short: (§1)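 From the Consortium for Functional Glycomics database, 3228 arrays were curated, keeping only those whose protein sequence was available. Binding is given as a within-array Z-score averaged across arrays sharing a protein sequence and across linkers. Negative Z-scores can be read as non-binding.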

[2] = biological target: GlcNAc(a1-4)Gal(b1-4)GlcNAc(b1-3)Gal(b1-4)Glc
In short: as §1

[3] = biological target: GlcNAc(a1-4)Gal(b1-4)GlcNAc(b1-3)Gal(b1-4)GlcNAc(b1-3)Gal(b1-4)GlcNAc
In short: as §1

[4] = biological target: GlcNAc(b1-2)Man(a1-3)[GlcNAc(b1-2)Man(a1-6)]Man(b1-4)GlcNAc(b1-4)GlcNAc
In short: as §1

[5] = biological target: GlcNAc(b1-2)[GlcNAc(b1-6)]Man(a1-6)[GlcNAc(b1-4)][GlcNAc(b1-2)Man(a1-3)]Man(b1-4)GlcNAc(b1-4)GlcNAc
In short: as §1

[6] = biological target: GlcNAc(b1-3)Gal(b1-4)GlcNAc
In short: as §1

[7] = biological target: GlcNAc(b1-3)Gal(b1-4)GlcNAc(b1-3)Gal(b1-4)GlcNAc(b1-3)Gal(b1-4)GlcNAc(b1-2)[GlcNAc(b1-3)Gal(b1-4)GlcNAc(b1-3)Gal(b1-4)GlcNAc(b1-3)Gal(b1-4)GlcNAc(b1-6)]Man(a1-6)[GlcNAc(b1-3)Gal(b1-4)GlcNAc(b1-3)Gal(b1-4)GlcNAc(b1-3)Gal(b1-4)GlcNAc(b1-2)Man(a1-3)]Man(b1-4)GlcNAc(b1-4)[Fuc(a1-6)]GlcNAc
In short: as §1

[8] = biological target: GlcNAc(b1-6)GalNAc
In short: as §1

[9] = biological target: Kdn(a2-3)Gal(b1-4)[Fuc(a1-3)]GlcNAc
In short: as §1

[10] = biological target: Neu5Ac(a2-3)Gal(b1-3)GalNAc
In short: as §1

[11] = biological target: Neu5Ac(a2-3)Gal(b1-3)GlcNAc(b1-2)Man(a1-3)[GlcNAc(b1-4)][Neu5Ac(a2-3)Gal(b1-3)GlcNAc(b1-2)Man(a1-6)]Man(b1-4)GlcNAc(b1-4)GlcNAc
In short: as §1

[12] = biological target: Neu5Ac(a2-3)Gal(b1-3)GlcNAc(b1-3)Gal(b1-4)GlcNAc
In short: as §1

[13] = biological target: Neu5Ac(a2-3)Gal(b1-3)[Fuc(a1-4)]GlcNAc(b1-3)Gal(b1-3)[Fuc(a1-4)]GlcNAc
In short: as §1

[14] = biological target: Neu5Ac(a2-3)Gal(b1-4)GlcNAc(b1-2)Man
In short: as §1

[15] = biological target: Neu5Ac(a2-3)Gal(b1-4)GlcNAc(b1-2)Man(a1-3)[Neu5Ac(a2-6)Gal(b1-4)GlcNAc(b1-2)Man(a1-6)]Man(b1-4)GlcNAc(b1-4)GlcNAc
In short: as §1

[16] = biological target: Neu5Ac(a2-3)Gal(b1-4)GlcNAc(b1-3)Gal(b1-4)GlcNAc(b1-3)Gal(b1-4)GlcNAc
In short: as §1

[17] = biological target: Neu5Ac(a2-3)Gal(b1-4)[Fuc(a1-3)]GlcNAc(b1-3)Gal(b1-4)GlcNAc
In short: as §1

[18] = biological target: Neu5Ac(a2-3)Gal(b1-4)[Fuc(a1-3)]GlcNAc(b1-3)Gal(b1-4)[Fuc(a1-3)]GlcNAc(b1-3)Gal(b1-4)[Fuc(a1-3)]GlcNAc
In short: as §1

[19] = biological target: Neu5Ac(a2-3)[GalNAc(b1-4)]Gal(b1-4)GlcNAc(b1-3)GalNAc
In short: as §1

[20] = biological target: Neu5Ac(a2-6)Gal(b1-4)GlcNAc(b1-2)Man(a1-3)[Neu5Ac(a2-6)Gal(b1-4)GlcNAc(b1-2)Man(a1-6)]Man(b1-4)GlcNAc(b1-4)GlcNAc
In short: as §1

[21] = biological target: Neu5Ac(a2-6)Gal(b1-4)GlcNAc(b1-2)Man(a1-6)[GlcNAc(b1-2)Man(a1-3)]Man(b1-4)GlcNAc(b1-4)GlcNAc
In short: as §1

[22] = biological target: Neu5Ac(a2-6)Gal(b1-4)GlcNAc(b1-3)Gal(b1-4)GlcNAc(b1-3)Gal(b1-4)GlcNAc(b1-2)Man(a1-3)[Neu5Ac(a2-6)Gal(b1-4)GlcNAc(b1-3)Gal(b1-4)GlcNAc(b1-3)Gal(b1-4)GlcNAc(b1-2)Man(a1-6)]GalNAc
In short: as §1

[23] = biological target: Neu5Ac(a2-6)Gal(b1-4)GlcNAc(b1-6)[Gal(b1-3)]GalNAc
In short: as §1

[24] = biological target: Neu5Ac(a2-8)Neu5Ac(a2-3)Gal(b1-3)GalNAc(b1-4)[Neu5Ac(a2-8)Neu5Ac(a2-3)]Gal(b1-4)Glc
In short: as §1

[25] = biological target: Neu5Ac(a2-8)Neu5Ac(a2-3)[Gal(b1-3)GalNAc(b1-4)]Gal(b1-4)Glc
In short: as §1

[26] = biological target: Neu5Ac(b2-6)GalNAc
In short: as §1

[27] = biological target: Neu5Gc(a2-8)Neu5Gc(a2-6)Gal(b1-4)GlcNAc
In short: as §1

B1: FimD (Bordetella pertussis) (protein)
chain: MPARVISFCGAALAVWAGLAVQPAMAVDPPVDCGRALGLHFWSSASLISDQTPDGTLIGKPVVGRSLLSKSCKVPDDIKEDLSDNHDGEPVDIVLELGSNYKIRPQSYGHPGIVVDLPFGSTEETGIAIYIDFGSSPMQKVGERQWLYPQKGEVLFDVLTINGDNAEVRYQAIKVGPLKRPRKLVLSQFPNLFTYKWVFMRGTSQERVLAQGTIDTDVATSTIDLKTCRYTSQTVSLPIIQRSALTGVGTTLGMTDFQMPFWCYGWPKVSVYMSATKTQTGVDGVALPATGQAAGMASGVGVQLINGKTQQPVKLGLQGKIALPEAQQTESATFSLPMKAQYYQTSTSTSAGKLSVTYAVTLNYD
glycan array binding signal (z-score) [1]: 1.38 | glycan array binding signal (z-score) [2]: 1.99 | glycan array binding signal (z-score) [3]: -0.238 | glycan array binding signal (z-score) [4]: 0.004 | glycan array binding signal (z-score) [5]: -0.119 | glycan array binding signal (z-score) [6]: -0.296 | glycan array binding signal (z-score) [7]: 1.29 | glycan array binding signal (z-score) [8]: -0.117 | glycan array binding signal (z-score) [9]: -0.279 | glycan array binding signal (z-score) [10]: 0.041 | glycan array binding signal (z-score) [11]: -0.459 | glycan array binding signal (z-score) [12]: -0.268 | glycan array binding signal (z-score) [13]: -0.191 | glycan array binding signal (z-score) [14]: 1.16 | glycan array binding signal (z-score) [15]: -0.107 | glycan array binding signal (z-score) [16]: 0.504 | glycan array binding signal (z-score) [17]: 0.96 | glycan array binding signal (z-score) [18]: -0.135 | glycan array binding signal (z-score) [19]: 0.943 | glycan array binding signal (z-score) [20]: 0.115 | glycan array binding signal (z-score) [21]: -0.065 | glycan array binding signal (z-score) [22]: 1.34 | glycan array binding signal (z-score) [23]: -0.022 | glycan array binding signal (z-score) [24]: 1.36 | glycan array binding signal (z-score) [25]: -0.095 | glycan array binding signal (z-score) [26]: -0.348 | glycan array binding signal (z-score) [27]: -0.611

Reference: the supplement of paper PMC8728848
